# From PubChem BioAssay (NCI)
# About 83,000 compounds went through this panel and 20% of them were active in at least one assay; those are over-represented in the sample as a whole.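 Activity criterion: percent growth below 10, measured after cells in 96-well plates were exposed to a single compound concentration for 48 hours.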 A number with no mark means an inactive call. Active and inactive are the calls of the source.
# What was measured:
# Assay in all cases: NCI-60 one-dose screen, 48 h (100 = growth as untreated, 0 = no growth, -100 = all killed)
# Settings in all cases: 10 µM unless noted
# SK-MEL-2 melanoma = system: SK-MEL-2 melanoma
# EKVX NSCLC = system: EKVX NSCLC
# SN12C renal = system: SN12C renal
# UO-31 renal = system: UO-31 renal
# TK-10 renal = system: TK-10 renal
# ACHN renal = system: ACHN renal
# CAKI-1 renal = system: CAKI-1 renal
# A498 renal = system: A498 renal
# CCRF-CEM leukemia = system: CCRF-CEM leukemia
# MOLT-4 leukemia = system: MOLT-4 leukemia
# SR leukemia = system: SR leukemia
# OVCAR-8 ovarian = system: OVCAR-8 ovarian
# OVCAR-5 ovarian = system: OVCAR-5 ovarian
# OVCAR-4 ovarian = system: OVCAR-4 ovarian
# SK-OV-3 ovarian = system: SK-OV-3 ovarian
# IGROV1 ovarian = system: IGROV1 ovarian
# OVCAR-3 ovarian = system: OVCAR-3 ovarian
# NCI/ADR-RES ovarian = system: NCI/ADR-RES ovarian
# HS 578T breast = system: HS 578T breast
SMILES,growth (SK-MEL-2 melanoma),growth (EKVX NSCLC),growth (SN12C renal),growth (UO-31 renal),growth (TK-10 renal),growth (ACHN renal),growth (CAKI-1 renal),growth (A498 renal),growth (CCRF-CEM leukemia),growth (MOLT-4 leukemia),growth (SR leukemia),growth (OVCAR-8 ovarian),growth (OVCAR-5 ovarian),growth (OVCAR-4 ovarian),growth (SK-OV-3 ovarian),growth (IGROV1 ovarian),growth (OVCAR-3 ovarian),growth (NCI/ADR-RES ovarian),growth (HS 578T breast)
CCOC(=O)c1cn2ncnc(Oc3ccc(NC(=O)NCCN(C)C)c(Cl)c3)c2c1C,112%,79.3%,63.9%,62.1%,105%,84.5%,65.8%,57.5%,43.4%,53.9%,-13.1% (active),78.9%,91.6%,82.4%,94.1%,78.7%,75%,88.7%,
CCOc1cccc(NC2=C(Br)C(=O)C(C)=C(C)C2=O)c1,95.5%,92.4%,85%,71.7%,155%,85.8%,96%,109%,3.35% (active),2.57% (active),74.7%,91.5%,95.7%,56.7%,88%,58.6%,87.6%,96.5%,
CCN(CC)CCNC(=O)c1cn2ncnc(Oc3ccc(NC(=O)Nc4ccc(Cl)c(C(F)(F)F)c4)cc3)c2c1C,-51.7% (active),-47.7% (active),-92.5% (active),-92% (active),-66% (active),-55.2% (active),-58.9% (active),-6.51% (active),-8.36% (active),-45% (active),-56.4% (active),-42.5% (active),-62.7% (active),-8.97% (active),-85.9% (active),-53.1% (active),-70.9% (active),61%,-44.4% (active)
COc1cc2cc(Oc3ccc(NC(=O)Nc4cc(C(F)(F)F)cc(C(F)(F)F)c4)cc3)c(C)nc2cc1OCCN1CCOCC1,32.9%,21.4%,8.87% (active),20.1%,53.6%,5.89% (active),15.3%,40.7%,9.65% (active),8.21% (active),-34.9% (active),17.2%,46.6%,17.9%,22.7%,33.5%,9.29% (active),9.17% (active),
O=c1cc(SCc2ccccc2)nc[nH]1,111%,94.9%,120%,103%,108%,108%,85.6%,113%,98.5%,89.4%,127%,117%,93.5%,117%,114%,111%,114%,101%,119%
O=C(CCN1C(=O)/C(=C/c2ccc(O)cc2)SC1=S)Nc1ccccc1,111%,100%,87.6%,67%,102%,92%,97.1%,97.8%,72.2%,85.5%,119%,94.6%,106%,89.6%,65.9%,94.6%,108%,99.1%,
Cc1[nH]c(C(=O)Nc2ccc(C(=O)N3CCNCC3)cc2OC(C)C)c(Cl)c1Cl,106%,82.8%,80.1%,47.9%,79.2%,67.7%,48.8%,64.4%,27.7%,54.1%,-34.3% (active),87.1%,90.3%,81.9%,89.3%,69.5%,71.4%,80.5%,
O=C(N/N=C/[C@H](O)[C@H](O)[C@H](O)CO)c1ccc(NC(=O)c2cccnc2)cc1,118%,105%,94.5%,83.7%,104%,109%,94.1%,99.3%,99.2%,109%,99.9%,102%,102%,110%,110%,107%,118%,109%,98.4%
NCCCNc1nc2ccccc2c2c(=O)c3cccc(F)c3sc12,94.6%,60.4%,43.4%,16.4%,54.2%,8.21% (active),1.7% (active),29.4%,9.26% (active),-14.7% (active),-16.7% (active),29%,66.9%,26.2%,58.5%,32.5%,18.5%,30.3%,52.4%
NCCCNc1nc2ccc(Cl)cc2c2c(=O)c3cc(F)ccc3sc12,104%,81.3%,71%,46.3%,89%,35.4%,24.4%,23.4%,12.1%,8.78% (active),-27.4% (active),57.3%,83.5%,11.3%,89.4%,52.8%,8.74% (active),65.9%,65.9%
Cc1ccc(NC2=C(Cl)C(=O)c3nc(C)ccc3C2=O)cc1,-23.8% (active),58.6%,-70.4% (active),-80.6% (active),130%,-98.1% (active),-72% (active),91%,0.58% (active),-13.5% (active),21.8%,-49.4% (active),-11.6% (active),-97.9% (active),88.7%,-75.5% (active),-76.7% (active),30.6%,
O=C(O)c1cn(C2CC2)c2cc(N3CCN(C(=O)Nc4nc(-c5ccccc5)cs4)CC3)c(F)cc2c1=O,-10.8% (active),37.5%,4.91% (active),5.5% (active),26.3%,25.2%,63.6%,-0.916% (active),23%,22.9%,4.63% (active),13.8%,50.3%,62.4%,14.7%,,7.8% (active),76.7%,40.6%
N#Cc1c(-c2ccc(Cl)cc2)nc(NCCO)[nH]c1=O,94.4%,157%,96.2%,74.5%,97.9%,101%,94.2%,125%,113%,99.5%,99.5%,103%,91.6%,108%,102%,,104%,98.8%,109%
COc1ccc(-c2nnc(COc3ccc(Cl)cc3Cl)o2)cc1OC,57.6%,-15.8% (active),12.1%,-36.4% (active),-8.66% (active),13.7%,57.7%,15.9%,29.3%,54.3%,46.8%,20.1%,74.6%,-33.1% (active),37.6%,,1.98% (active),17.5%,4.73% (active)
O=C1/C(=C/c2ccc(F)cc2)Sc2c(Br)cccc21,63.5%,87.9%,62.7%,42%,111%,76.5%,81.5%,92.9%,86.2%,81.5%,50.5%,64.9%,101%,82.3%,84.1%,,86.3%,71.9%,80.3%
COc1cccc(/C=C2\C=C(c3ccccc3)N(Cc3ccccc3)C2=O)c1,72.6%,39.3%,43.6%,41.2%,88.5%,48%,55.1%,16%,62.2%,59.1%,10.9%,68%,92.8%,71.9%,42%,,59.3%,51.3%,42%
CN1CCN(Cc2ccc(NC(=O)c3ccc(C(C)(C)C)c(C#Cc4cnc5cccnn45)c3)cc2C(F)(F)F)CC1,33.7%,-32.8% (active),-67.4% (active),-47% (active),-93.8% (active),-75.2% (active),-45.1% (active),75.5%,-36.7% (active),-57% (active),-49.7% (active),-30.4% (active),-25.4% (active),15%,-56.6% (active),,-68.5% (active),-43.5% (active),-24.8% (active)
